Measurements as given in ChEMBL document CHEMBL3988442, “University of Dundee, Small-Polar-MMV Screening Library” (2021).
For some of these results: Potency and affinity values are given separately.

Columns and labels:
Parameters in all cases: scale not given: direction of the effect not stated beside the values
[1] = biological target: Protein translocase subunit SecA (Escherichia coli (strain K12)) (UniProt P10408); assay: Assay to Identify E. coli SecA ATPase Inhibitors; assay type: functional; details: 30 µM
[2] = biological target: T1, Ubiquitin-activating enzyme e1, putative (Leishmania donovani (strain BPK282A1)) (UniProt E9BSI1); assay: Leishmania donovani Ubiquitin Activating Enzyme (LdE1); assay type: functional; details: 30 µM
T1 sequence (whole entry): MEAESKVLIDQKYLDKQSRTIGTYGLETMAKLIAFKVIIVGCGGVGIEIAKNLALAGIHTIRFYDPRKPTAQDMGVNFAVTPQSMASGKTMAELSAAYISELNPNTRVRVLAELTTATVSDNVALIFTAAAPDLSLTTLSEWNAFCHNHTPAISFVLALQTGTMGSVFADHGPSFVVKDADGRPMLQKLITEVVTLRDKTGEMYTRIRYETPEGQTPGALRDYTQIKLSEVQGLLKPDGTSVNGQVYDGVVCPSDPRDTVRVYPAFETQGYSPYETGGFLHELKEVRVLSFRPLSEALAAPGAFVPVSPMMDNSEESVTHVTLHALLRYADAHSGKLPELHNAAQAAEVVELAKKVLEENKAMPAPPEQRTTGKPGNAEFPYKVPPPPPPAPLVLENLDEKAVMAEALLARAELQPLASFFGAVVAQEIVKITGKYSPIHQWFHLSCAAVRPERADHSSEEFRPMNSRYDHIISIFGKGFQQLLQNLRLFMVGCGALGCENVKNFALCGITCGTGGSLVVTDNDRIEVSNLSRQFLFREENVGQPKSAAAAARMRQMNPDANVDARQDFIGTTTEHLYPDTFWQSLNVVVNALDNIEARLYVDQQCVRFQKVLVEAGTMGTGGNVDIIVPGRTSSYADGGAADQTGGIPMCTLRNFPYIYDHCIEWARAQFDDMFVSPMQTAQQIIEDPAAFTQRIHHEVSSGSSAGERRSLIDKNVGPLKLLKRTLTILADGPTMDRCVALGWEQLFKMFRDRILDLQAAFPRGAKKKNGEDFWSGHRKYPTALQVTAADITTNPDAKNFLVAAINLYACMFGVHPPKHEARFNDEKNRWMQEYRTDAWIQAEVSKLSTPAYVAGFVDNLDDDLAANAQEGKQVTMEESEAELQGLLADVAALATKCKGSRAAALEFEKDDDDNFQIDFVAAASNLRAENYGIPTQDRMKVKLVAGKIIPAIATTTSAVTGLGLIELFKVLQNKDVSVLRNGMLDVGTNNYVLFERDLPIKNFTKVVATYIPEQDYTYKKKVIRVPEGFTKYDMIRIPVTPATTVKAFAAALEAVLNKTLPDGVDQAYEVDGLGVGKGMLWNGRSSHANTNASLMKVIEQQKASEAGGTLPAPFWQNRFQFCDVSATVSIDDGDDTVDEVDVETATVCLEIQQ

[3] = biological target: AMP-activated protein kinase, AMPK (Homo sapiens) (UniProt P54646+O43741+P54619+Q9UGJ0+Q9Y478+Q13131+Q9UGI9); assay: AMP-dependent Kinase enzyme assay. An in vitro enzyme assay that detects ADP turnover that is directly proportional to AMPK activity. This uses naive AMPK that is activated during the assay with MK-8722; assay type: functional; details: 30 µM
[4] = biological target: Sialic acid-binding Ig-like lectin 9 (Homo sapiens) (UniProt Q9Y336); assay: Hs-Siglec9 ALPHAscreen SOP 20170721; details: 10 µM
Trypanosoma cruzi = assay: Trypanosoma cruzi phosphomannomutase and mannose-1-phosphate guanylyltransferase assay; assay type: functional; details: 10 µM
[5] = biological target: T2, Arginase-2, mitochondrial (Homo sapiens) (UniProt P78540); assay: in vitro enzyme assay to detect the production of urea directly proportional to the activity of Arginase II; assay type: functional; details: 33.3 µM; note: in the data most compounds retested in dose-response had high values
T2 sequence (whole entry): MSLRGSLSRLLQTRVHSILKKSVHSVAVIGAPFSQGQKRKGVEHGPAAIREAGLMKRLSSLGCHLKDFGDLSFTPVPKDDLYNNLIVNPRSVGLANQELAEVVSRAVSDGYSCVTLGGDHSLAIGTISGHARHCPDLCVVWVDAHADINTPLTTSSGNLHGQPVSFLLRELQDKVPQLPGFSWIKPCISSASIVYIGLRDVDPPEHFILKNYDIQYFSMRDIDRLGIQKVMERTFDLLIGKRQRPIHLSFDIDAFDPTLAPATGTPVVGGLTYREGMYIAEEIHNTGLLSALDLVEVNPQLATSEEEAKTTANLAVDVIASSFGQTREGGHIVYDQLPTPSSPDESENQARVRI

[6] = biological target: T3, Proteasome subunit beta (Trypanosoma cruzi) (UniProt O96673); assay: Trypanosoma cruzi proteasome chymotrypsin-like activity (TcProtChymo) assay.; note: in the data most compounds retested in dose-response had high values; assay type: functional; details: 9.37 µM
T3 sequence (whole entry): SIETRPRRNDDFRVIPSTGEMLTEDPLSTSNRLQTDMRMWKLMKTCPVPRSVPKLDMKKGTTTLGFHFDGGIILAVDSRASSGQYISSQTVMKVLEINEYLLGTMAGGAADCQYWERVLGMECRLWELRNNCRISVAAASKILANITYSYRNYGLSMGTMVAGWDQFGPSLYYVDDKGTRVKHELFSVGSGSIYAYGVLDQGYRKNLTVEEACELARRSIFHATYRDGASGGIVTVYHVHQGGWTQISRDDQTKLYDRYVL

Homo sapiens = species: Homo sapiens; assay: To identify inhibition of the IFN signalling (Jak-Stat) pathway via expression of an eGFP reporter gene under the control of an IFN-stimulated response element (ISRE) containing MxA promoter.; assay type: functional; details: 30 µM
[7] = biological target: T4, Tyrosyl-tRNA synthetase, putative (Trypanosoma cruzi (strain CL Brener)) (UniProt Q4DSP6); assay: Trypanosoma cruzi tyrosyl tRNA synthetase (TcYRS) _High Tyrosine SOP; assay type: functional; details: 30 µM; note: in the data most compounds retested in dose-response had high values
T4 sequence (whole entry): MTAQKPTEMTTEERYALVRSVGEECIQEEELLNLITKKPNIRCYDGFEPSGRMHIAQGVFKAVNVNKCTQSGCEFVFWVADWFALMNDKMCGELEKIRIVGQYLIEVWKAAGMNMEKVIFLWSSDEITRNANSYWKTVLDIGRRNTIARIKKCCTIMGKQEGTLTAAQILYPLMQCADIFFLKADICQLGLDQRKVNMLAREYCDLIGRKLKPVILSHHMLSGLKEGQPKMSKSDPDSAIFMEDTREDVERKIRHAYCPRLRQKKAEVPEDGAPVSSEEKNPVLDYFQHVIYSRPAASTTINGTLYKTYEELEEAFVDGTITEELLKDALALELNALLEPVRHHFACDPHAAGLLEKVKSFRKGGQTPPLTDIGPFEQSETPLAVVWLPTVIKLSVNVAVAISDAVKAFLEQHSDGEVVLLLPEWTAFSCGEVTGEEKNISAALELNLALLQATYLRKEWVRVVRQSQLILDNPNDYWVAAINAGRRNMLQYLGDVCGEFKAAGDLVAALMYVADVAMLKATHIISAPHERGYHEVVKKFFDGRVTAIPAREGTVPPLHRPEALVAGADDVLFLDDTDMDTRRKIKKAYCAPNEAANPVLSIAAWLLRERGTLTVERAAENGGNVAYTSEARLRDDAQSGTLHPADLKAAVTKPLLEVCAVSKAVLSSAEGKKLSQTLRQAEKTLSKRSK

[8] = biological target: T4, Tyrosyl-tRNA synthetase, putative (Trypanosoma cruzi (strain CL Brener)); assay: Trypanosoma cruzi tyrosyl tRNA synthetase (TcYRS) SOP; assay type: functional; details: 30 µM
[9] = biological target: Chromo domain-containing protein 1 (Saccharomyces cerevisiae (strain ATCC 204508 / S288c) (Baker's yeast)) (UniProt P32657); assay: ScCHD-1 Enzyme Inhibition Assay; assay type: functional; details: 30 µM; note: in the data most compounds retested in dose-response had high values
Chain of Chromo domain-containing protein 1 (Saccharomyces cerevisiae (strain ATCC 204508 / S288c) (Baker's yeast)) (P32657 whole entry, the tested form may be a part): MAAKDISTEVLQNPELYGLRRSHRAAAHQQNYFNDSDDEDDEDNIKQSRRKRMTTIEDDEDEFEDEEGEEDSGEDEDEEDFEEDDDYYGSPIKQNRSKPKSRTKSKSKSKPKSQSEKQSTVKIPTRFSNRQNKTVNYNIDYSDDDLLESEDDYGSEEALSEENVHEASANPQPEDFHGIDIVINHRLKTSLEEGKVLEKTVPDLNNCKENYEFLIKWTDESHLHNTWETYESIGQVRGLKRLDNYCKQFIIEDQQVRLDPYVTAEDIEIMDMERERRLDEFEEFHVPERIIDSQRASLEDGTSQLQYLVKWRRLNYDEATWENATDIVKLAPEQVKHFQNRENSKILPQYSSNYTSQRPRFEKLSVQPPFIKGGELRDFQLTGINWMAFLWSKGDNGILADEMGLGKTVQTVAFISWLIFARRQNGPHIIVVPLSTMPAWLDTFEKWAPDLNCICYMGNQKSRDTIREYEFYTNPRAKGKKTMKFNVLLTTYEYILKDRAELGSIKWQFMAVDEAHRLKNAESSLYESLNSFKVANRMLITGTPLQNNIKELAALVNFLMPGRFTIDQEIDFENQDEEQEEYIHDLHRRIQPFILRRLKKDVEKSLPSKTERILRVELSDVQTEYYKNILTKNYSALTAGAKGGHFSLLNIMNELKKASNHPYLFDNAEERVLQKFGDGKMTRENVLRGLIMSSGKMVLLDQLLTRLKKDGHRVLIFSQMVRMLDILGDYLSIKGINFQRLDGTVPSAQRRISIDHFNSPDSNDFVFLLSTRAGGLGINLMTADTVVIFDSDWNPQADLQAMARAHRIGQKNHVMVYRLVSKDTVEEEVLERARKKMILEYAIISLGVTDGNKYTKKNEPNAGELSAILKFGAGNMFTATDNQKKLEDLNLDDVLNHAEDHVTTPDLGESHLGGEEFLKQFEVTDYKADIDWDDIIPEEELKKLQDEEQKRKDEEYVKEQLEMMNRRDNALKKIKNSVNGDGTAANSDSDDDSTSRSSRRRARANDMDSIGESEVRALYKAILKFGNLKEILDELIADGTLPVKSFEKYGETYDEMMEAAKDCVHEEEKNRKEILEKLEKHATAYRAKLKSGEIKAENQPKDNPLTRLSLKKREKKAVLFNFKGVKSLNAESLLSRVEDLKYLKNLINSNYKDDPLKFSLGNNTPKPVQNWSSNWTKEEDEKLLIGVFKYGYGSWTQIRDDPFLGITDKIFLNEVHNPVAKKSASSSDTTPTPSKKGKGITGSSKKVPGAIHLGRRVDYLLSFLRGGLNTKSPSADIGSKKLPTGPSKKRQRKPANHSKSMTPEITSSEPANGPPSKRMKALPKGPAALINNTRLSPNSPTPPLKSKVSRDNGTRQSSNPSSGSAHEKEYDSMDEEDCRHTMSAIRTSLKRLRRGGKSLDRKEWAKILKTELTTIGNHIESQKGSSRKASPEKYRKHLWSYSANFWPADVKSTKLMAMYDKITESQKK

Chain of Protein translocase subunit SecA (Escherichia coli (strain K12)) (P10408 whole entry): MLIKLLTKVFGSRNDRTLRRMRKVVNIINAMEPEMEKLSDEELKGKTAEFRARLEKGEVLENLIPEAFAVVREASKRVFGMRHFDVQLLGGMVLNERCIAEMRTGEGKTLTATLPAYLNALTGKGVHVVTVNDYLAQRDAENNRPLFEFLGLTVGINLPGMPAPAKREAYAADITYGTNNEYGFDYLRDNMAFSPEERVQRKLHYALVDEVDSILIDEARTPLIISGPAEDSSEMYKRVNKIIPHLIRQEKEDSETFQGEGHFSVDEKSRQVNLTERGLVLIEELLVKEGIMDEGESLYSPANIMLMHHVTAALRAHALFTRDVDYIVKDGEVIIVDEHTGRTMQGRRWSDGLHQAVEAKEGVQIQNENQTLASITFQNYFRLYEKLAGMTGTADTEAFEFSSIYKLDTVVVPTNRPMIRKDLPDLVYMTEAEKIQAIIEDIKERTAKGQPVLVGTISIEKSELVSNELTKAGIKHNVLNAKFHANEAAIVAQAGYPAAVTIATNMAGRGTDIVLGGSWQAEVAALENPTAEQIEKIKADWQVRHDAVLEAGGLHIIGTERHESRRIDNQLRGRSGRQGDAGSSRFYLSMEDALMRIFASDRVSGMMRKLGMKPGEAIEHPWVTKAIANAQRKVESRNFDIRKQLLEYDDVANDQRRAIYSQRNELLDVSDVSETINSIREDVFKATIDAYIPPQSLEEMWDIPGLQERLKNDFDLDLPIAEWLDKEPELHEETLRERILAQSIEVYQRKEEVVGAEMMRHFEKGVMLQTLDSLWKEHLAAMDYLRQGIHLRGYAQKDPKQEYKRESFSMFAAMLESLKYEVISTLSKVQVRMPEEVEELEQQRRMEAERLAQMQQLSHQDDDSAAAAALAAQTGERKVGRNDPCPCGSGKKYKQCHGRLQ
Chain of Sialic acid-binding Ig-like lectin 9 (Homo sapiens) (Q9Y336 whole entry): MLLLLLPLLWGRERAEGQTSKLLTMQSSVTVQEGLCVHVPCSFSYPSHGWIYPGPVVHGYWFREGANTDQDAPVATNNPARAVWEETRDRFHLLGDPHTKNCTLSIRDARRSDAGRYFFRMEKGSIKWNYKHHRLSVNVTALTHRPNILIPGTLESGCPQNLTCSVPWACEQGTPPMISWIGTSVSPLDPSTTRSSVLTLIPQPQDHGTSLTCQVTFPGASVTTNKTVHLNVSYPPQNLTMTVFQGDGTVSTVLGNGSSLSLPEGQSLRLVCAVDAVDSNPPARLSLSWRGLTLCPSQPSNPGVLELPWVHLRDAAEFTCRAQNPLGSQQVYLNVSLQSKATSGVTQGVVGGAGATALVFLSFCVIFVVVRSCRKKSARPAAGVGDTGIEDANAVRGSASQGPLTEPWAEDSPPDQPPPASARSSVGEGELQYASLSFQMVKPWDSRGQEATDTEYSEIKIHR

Row | SMILES | Percent Effect [1] [%] | Percent Effect [2] [%] | Percent Effect [3] [%] | Percent Effect [4] [%] | Percent Effect (Trypanosoma cruzi) [%] | Percent Effect [5] [%] | Percent Effect [6] [%] | Percent Effect (Homo sapiens) [%] | Percent Effect [7] [%] | Percent Effect [8] [%] | Percent Effect [9] [%]
1 | CCc1nsc(NC2CCCn3nc(COC)nc32)n1 (stereo not given) | -4.32 | 13.3 | -5.77 | 21.4 | 4.77 | 16.7 | 9.94 | 7.13 | 3.83 | 13.6 | -6.59
2 | Cc1nnc2n1CCN(C(=O)c1cc(Cl)c[nH]1)C2 | -3.51 | -15.8 | 7.83 | 10.9 | 0.376 | 1.92 | 2.84 | -3.3 | 0.49 | -4.88 | 3.54
3 | CCOC[C@@H]1CCC[C@@]12CN(Cc1nccs1)CCO2 | 0.173 | 16 | -1.62 | -5.32 | 0.787 | 3.5 | 17.4 | 10.8 | 7.45 | 19.2 | -7.27
4 | Cc1nc(C2CCCN2Cc2nc(C)c(C)o2)no1 (stereo not given) | -2.9 | 16.2 | -2.94 | -1.49 | -1.95 | 1.29 | 4.49 | -3.4 | 13.9 | 25.6 | -5.47
5 | Cc1nn(C)c(Cl)c1CNCc1cccnc1N1CCOCC1 | -8.75 | 21.1 | -0.469 | -3.82 | 0.682 | -3.55 | 21 | 3.88 | 9.57 | 18.2 | -6.81
6 | Cc1noc(C)c1-c1cccc(CC2CCN(C(=O)c3cc[nH]n3)C2)n1 (stereo not given) | -2.86 | 10.7 | 9.02 | 7.09 | -2.95 | -1.17 | 8.72 | 15.2 | 4.25 | 8.97 | -0.89
7 | CC(C)(C)c1ncc(C(=O)NCCNC(=O)c2ccccc2)s1 | -3.42 | 21.1 | -4.68 | 1.92 | -3.64 | 0.36 | 10.7 | 12.2 | 7.39 | 18.5 | -4.66
8 | Cc1ccc(C(=O)NCCCNS(C)(=O)=O)cc1-n1cccc1 | -3.12 | 13.2 | 12.3 | -1.07 | 3.99 | 9.47 | 15.2 | 9.99 | 6.38 | 10.4 | -5.78
9 | O=C(NCCN1CCOCC1)c1n[nH]c(=O)c2ccccc12 | -3.44 | 28.6 | -3.48 | 5.43 | 6.37 | -3.56 | 14.2 | 12.3 | 4.85 | 21.9 | -9.16
10 | CCOC(CC)C(=O)NCCC(=O)N1CCN(c2ccccn2)CC1 (stereo not given) | -3.95 | 2.63 | 4.4 | 4.32 | 3.99 | -8.28 | 6.23 | -5.03 | 2.13 | 5.2 | 0.201
11 | CC(=O)Nc1nc(C(=O)N2CCCC(c3cc(C)[nH]n3)C2)cs1 (stereo not given) | -6.81 | -28.9 | -1.06 | 8.53 | 6.63 | 0.36 | 2.28 | 2.32 | 4.43 | 11.1 | 0.638
12 | COc1ccc(C(O)CNC(=O)Nc2cc(C)nn2C)cc1 (stereo not given) | -8.64 | 5.26 | 3.77 | -0.779 | -9.59 | -1.53 | 15.4 | 20.4 | -3.43 | -2.44 | -6.99
13 | CCn1c(C2CCCN(Cc3nccn3CCOC)C2)nn(C)c1=O (stereo not given) | -0.824 | 8.11 | -5.71 | 28.2 | 3.03 | 32.5 | 3.69 | -44.6 | 9.68 | 18.5 | -6.18
14 | COc1ccc(CCN2CCCC(CN(C)Cc3ccc(C)o3)C2)cc1 (stereo not given) | -1.16 | 0 | -4.07 | 31.8 | 5.18 | 4.71 | 0.772 | 11.1 | 5.38 | 11.1 | 0.528
15 | O=C(NCc1ccccc1CN1CCC(O)CC1)Nc1cccnc1 | -1.42 | -5.41 | -1.33 | 2.18 | 0.193 | 2.38 | 8.79 | -8.19 | 1.59 | -2.44 | -1.85
16 | CCN(CC)Cc1ccc(C(=O)N2CCCCC2Cn2cccn2)o1 (stereo not given) | -1.67 | -5.41 | 0.822 | 4.06 | -0.0929 | -1.29 | 3.23 | 2.84 | 0 | 1.22 | 0.882
17 | Cc1ccccc1C(=O)Nc1cnn(CC(=O)NC2CCCC2)c1 | -4.39 | 0 | -22.8 | 4.85 | 1.98 | 1.6 | 20.5 | 6.03 | 7.29 | 11.1 | -0.609
18 | COCCN(C)C[C@@H]1CN(C(=O)c2cccc(C(F)(F)F)c2)C[C@@H]1CO | -0.782 | 2.7 | 1.75 | 21.1 | 5.79 | 10 | 13.4 | -3.37 | 2.65 | 14.6 | -4.78
19 | Cn1cccc1C(=O)N1CCc2ncnc(C3CC3)c2CC1 | -4.53 | 13.3 | 9.69 | -5.45 | -5.12 | -0.699 | 21.1 | 22.4 | 0 | 6.41 | -1.35
20 | O=C1NCC2(CCCN(CCc3ccccc3)C2)Oc2ccccc21 (stereo not given) | -3.06 | 6.76 | 2.18 | -8.67 | -3.36 | 2.55 | 6.86 | 15.8 | -1.07 | 6.49 | -14.2
